Data taken from PubChem BioAssay AID1159580 (chemical genetic matrix, 2015).
Hit rate of the full screen: of about 5,500 compounds, about 2,000 (36%) were called active. Roughly 18% stayed inconclusive and do not appear here. No stated cut-off is given here; in the data, active means normalized growth mostly below about 0.91 (no sharp cut-off); inconclusive means no clear call, values can overlap the other calls; inactive means mostly above about 0.92. Some of the results follow.

Assay: chemical genetic growth profiling, strain panel (AID 1159580);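 further: tested at 20 µM; growth read once vehicle control cultures reached saturation at 30 °C; 1 = growth at the plate median or of vehicle wells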
Conditions: growth OD

Measured: normalized growth

CCCCSP(=O)(SCCCC)SCCCC
inactive: S. cerevisiae deletion strains, locus YAL013W, strain DEP1, stronger effect = lower value 1.01 | S. cerevisiae deletion strains, locus YBR021W, strain FUR4, stronger effect = lower value 1 | S. cerevisiae deletion strains, locus YBR229C, strain ROT2, stronger effect = lower value 1.01 | S. cerevisiae deletion strains, locus YCL029C, strain bik1, stronger effect = lower value 1.01 | S. cerevisiae deletion strains, locus YDL035C, strain GPR1, stronger effect = lower value 1.01 | S. cerevisiae deletion strains, locus YDL074C, strain BRE1, stronger effect = lower value 1.04 | S. cerevisiae deletion strains, locus YDL101C, strain DUN1, stronger effect = lower value 1.02 | S. cerevisiae deletion strains, locus YDL134C, strain PPH21, stronger effect = lower value 1.01 | S. cerevisiae deletion strains, locus YDL185W, strain tfp1, stronger effect = lower value 1.01 | S. cerevisiae deletion strains, locus YDL192W, strain arf1, stronger effect = lower value 1.01 | S. cerevisiae deletion strains, locus YDR101C, strain arx1, stronger effect = lower value 1.01 | S. cerevisiae deletion strains, locus YDR150W, strain NUM1, stronger effect = lower value 1.01 | S. cerevisiae deletion strains, locus YDR162C, strain NBP2, stronger effect = lower value 1.02 | S. cerevisiae deletion strains, locus YDR318W, strain mcm21, stronger effect = lower value 1.01 | S. cerevisiae deletion strains, locus YDR388W, stronger effect = lower value 1.01 | S. cerevisiae deletion strains, locus YDR502C, strain sam2, stronger effect = lower value 1.01 | S. cerevisiae deletion strains, locus YEL061C, strain CIN8, stronger effect = lower value 1.01 | S. cerevisiae deletion strains, locus YER110C, stronger effect = lower value 1.01 | S. cerevisiae deletion strains, locus YER155C, strain BEM2, stronger effect = lower value 1.01 | S. cerevisiae deletion strains, locus YER167W, strain BCK2, stronger effect = lower value 1.02 | S. cerevisiae deletion strains, locus YGL078C, strain dbp3, stronger effect = lower value 1.01 | S. cerevisiae deletion strains, locus YGL086W, strain mad1, stronger effect = lower value 1 | S. cerevisiae deletion strains, locus YGL248W, strain PDE1, stronger effect = lower value 1.02 | S. cerevisiae deletion strains, locus YGR078C, strain PAC10, stronger effect = lower value 1.02 | S. cerevisiae deletion strains, locus YGR135W, strain pre9, stronger effect = lower value 1 | S. cerevisiae deletion strains, locus YGR229C, strain SMI1, stronger effect = lower value 1.04 | S. cerevisiae deletion strains, locus YGR252W, strain gcn5, stronger effect = lower value 0.984 | S. cerevisiae deletion strains, locus YHR030C, strain SLT2, stronger effect = lower value 1.02 | S. cerevisiae deletion strains, locus YHR079C, strain IRE1 (second series), stronger effect = lower value 1.01 | S. cerevisiae deletion strains, locus YHR094C, strain hxt1, stronger effect = lower value 1 | S. cerevisiae deletion strains, locus YHR129C, strain ARP1, stronger effect = lower value 1.02 | S. cerevisiae deletion strains, locus YHR200W, strain rpn10, stronger effect = lower value 1 | S. cerevisiae deletion strains, locus YIL066C, strain RNR3, stronger effect = lower value 1.02 | S. cerevisiae deletion strains, locus YIL073C, strain SPO22, stronger effect = lower value 1.06 | S. cerevisiae deletion strains, locus YIL125W, strain kgd1, stronger effect = lower value 1.01 | S. cerevisiae deletion strains, locus YIR030C, strain dcg1, stronger effect = lower value 0.996 | S. cerevisiae deletion strains, locus YJL095W, strain BCK1, stronger effect = lower value 1.05 | S. cerevisiae deletion strains, locus YJL134W, strain LCB3, stronger effect = lower value 1.02 | S. cerevisiae deletion strains, locus YJL168C, strain set2, stronger effect = lower value 1.01 | S. cerevisiae deletion strains, locus YJL187C, strain SWE1 (second series), stronger effect = lower value 1.01 | S. cerevisiae deletion strains, locus YJR043C, strain POL32, stronger effect = lower value 1.01 | S. cerevisiae deletion strains, locus YJR075W, strain HOC1, stronger effect = lower value 1.02 | S. cerevisiae deletion strains, locus YKL009W, strain mrt4, stronger effect = lower value 0.961 | S. cerevisiae deletion strains, locus YKL068W, stronger effect = lower value 1.01 | S. cerevisiae deletion strains, locus YKL085W, strain MDH1 (second series), stronger effect = lower value 1.01 | S. cerevisiae deletion strains, locus YKL085W, strain MDH1, stronger effect = lower value 1.01 | S. cerevisiae deletion strains, locus YKL190W, strain CNB1, stronger effect = lower value 1.02 | S. cerevisiae deletion strains, locus YKR001C, strain vps1, stronger effect = lower value 1.01 | S. cerevisiae deletion strains, locus YLR039C, strain RIC1, stronger effect = lower value 1.05 | S. cerevisiae deletion strains, locus YLR058C, strain SHM2, stronger effect = lower value 1.01 | S. cerevisiae deletion strains, locus YLR102C, strain apc9, stronger effect = lower value 0.995 | S. cerevisiae deletion strains, locus YLR262C, strain YPT6, stronger effect = lower value 1.04 | S. cerevisiae deletion strains, locus YLR268W, strain sec22, stronger effect = lower value 1.01 | S. cerevisiae deletion strains, locus YLR330W, strain CHS5, stronger effect = lower value 1.01 | S. cerevisiae deletion strains, locus YLR342W, strain FKS1 (second series), stronger effect = lower value 1.04 | S. cerevisiae deletion strains, locus YLR371W, strain rom2, stronger effect = lower value 0.999 | S. cerevisiae deletion strains, locus YLR418C, strain cdc73, stronger effect = lower value 1.02 | S. cerevisiae deletion strains, locus YML016C, strain PPZ1, stronger effect = lower value 1.02 | S. cerevisiae deletion strains, locus YML032C, strain rad52, stronger effect = lower value 1.01 | S. cerevisiae deletion strains, locus YML124C, strain tub3, stronger effect = lower value 1.01 | S. cerevisiae deletion strains, locus YMR078C, strain ctf18, stronger effect = lower value 1.01 | S. cerevisiae deletion strains, locus YMR223W, strain ubp8, stronger effect = lower value 1 | S. cerevisiae deletion strains, locus YMR263W, strain SAP30, stronger effect = lower value 1.02 | S. cerevisiae deletion strains, locus YMR307W, strain GAS1, stronger effect = lower value 1.2 | S. cerevisiae deletion strains, locus YNL067W, strain RPL9B, stronger effect = lower value 1.01 | S. cerevisiae deletion strains, locus YNL128W, strain TEP1, stronger effect = lower value 1.01 | S. cerevisiae deletion strains, locus YNL153C, strain GIM3, stronger effect = lower value 1.01 | S. cerevisiae deletion strains, locus YNL233W, strain BNI4, stronger effect = lower value 1.01 | S. cerevisiae deletion strains, locus YNL250W, strain rad50, stronger effect = lower value 1.01 | S. cerevisiae deletion strains, locus YNL271C, strain bni1, stronger effect = lower value 0.998 | S. cerevisiae deletion strains, locus YNL298W, strain CLA4, stronger effect = lower value 1.02 | S. cerevisiae deletion strains, locus YNL307C, strain MCK1, stronger effect = lower value 0.992 | S. cerevisiae deletion strains, locus YNL322C, strain KRE1, stronger effect = lower value 1.01 | S. cerevisiae deletion strains, locus YNR052C, strain pop2, stronger effect = lower value 1.01 | S. cerevisiae deletion strains, locus YOL006C, strain TOP1, stronger effect = lower value 1.07 | S. cerevisiae deletion strains, locus YOL012C, strain htz1 0.841 | S. cerevisiae deletion strains, locus YOL147C, strain pex11, stronger effect = lower value 1.01 | S. cerevisiae deletion strains, locus YOR061W, strain CKA2, stronger effect = lower value 1.01 | S. cerevisiae deletion strains, locus YOR069W, strain VPS5, stronger effect = lower value 1.02 | S. cerevisiae deletion strains, locus YOR136W, strain idh2, stronger effect = lower value 1 | S. cerevisiae deletion strains, locus YOR144C, strain elg1, stronger effect = lower value 1.02 | S. cerevisiae deletion strains, locus YOR184W, strain ser1, stronger effect = lower value 0.987 | S. cerevisiae deletion strains, locus YOR316C, strain cot1, stronger effect = lower value 1.01 | S. cerevisiae deletion strains, locus YPL055C, strain LGE1, stronger effect = lower value 1.03 | S. cerevisiae deletion strains, locus YPL241C, strain CIN2, stronger effect = lower value 1.02 | S. cerevisiae deletion strains, locus YPR119W, strain clb2, stronger effect = lower value 1.01 | S. cerevisiae deletion strains, locus YPR141C, strain kar3, stronger effect = lower value 1.02 | S. cerevisiae deletion strains, locus YPR163C, strain tif3, stronger effect = lower value 1.01 | S. cerevisiae deletion strains, locus YPR167C, strain met16, stronger effect = lower value 1 | S. cerevisiae deletion strains, strain wtn01, stronger effect = lower value 0.996 | S. cerevisiae strains, strain wild type, stronger effect = lower value 1.02
